Screening data: PubChem BioAssay, Sanford-Burnham Center for Chemical Genomics
tim10-1 inh – growth inhibitors of tim10-1 mutant yeast. S. cerevisiae tim10-1 ts strain growth, BacTiter-Glo, 24 h. inhibition, % at 20 µM. 330,000 compounds, 2.2% hits. AID 463190;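 active means inhibition of at least 40%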;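 further: mutant grown at 25 °C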
TIM10 inh – inhibits growth of TIM10 yeast strain | AID 463195 | 330,000 compounds, 1.4% hits | inhibition, % at 10 µM | S. cerevisiae TIM10 strain growth, BacTiter-Glo luminescence, 24 h;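 active means inhibition of 40% or more at the single tested concentration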;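 further: wild-type TIM10 isogenic control strain grown at permissive 25 °C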
tim23-1 inh – tim23-1 yeast growth inhibition; S. cerevisiae tim23-1 growth, BacTiter-Glo luminescence, 24 h; inhibition, % at 20 µM; 330,000 compounds, 1.3% hits;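 active means growth inhibition of the mutant yeast at or above 50%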;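 further: temperature-sensitive mutant grown at 25 °C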
NALP3 yeast inh – blocks the NALP3 inflammasome reconstituted in yeast; inhibition, % at 10 µM; AID 2825; Yeast reconstituted NLRP3/ASC/caspase-1, beta-gal luminescence, 24 h; 330,000 compounds, 0.39% hits;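 active means inhibition of 50% or more; inactive means inhibition below 50%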
NALP1 inh – inhibitors of NALP1 inflammasome in yeast; S. cerevisiae NALP1/ASC/caspase-1 growth, X-gal OD620, 72 h; inhibition, % at 10 µM; 280,000 compounds, 0.61% hits; AID 2071; in the data active means inhibition mostly above about 24%, no sharp cut-off; inactive means mostly below about 32%
TIM10 conf – confirmation of TIM10 yeast growth inhibitors. shares compounds with TIM10 inh. S. cerevisiae tim10 strain growth, BacTiter-Glo luminescence, 24 h. inhibition, % at 10 µM. 4,600 compounds, 63% hits. AID 463215;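 active means inhibition of yeast growth at or above a set limit in either of two replicates at 10 µM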; further: this counterscreen used the strain with wild-type TIM10
Hits are given with their value; - = inactive; . = no result shown. In the library only some 4% were active in any assay of this set; here they are far more common.

SMILES	tim10-1 inh	TIM10 inh	tim23-1 inh	NALP3 yeast inh	NALP1 inh	TIM10 conf
CCOC(=O)Cn1nc(C)n(-c2ccc(F)cc2)c1=O	-	-	-	-	-	.
O=[N+]([O-])c1cccc(-c2cnc3ccccc3n2)c1	-	-	-	-	-	.
Cc1ccc(/C=N/NC(=O)c2nnn(-c3nonc3N)c2CNc2ccccc2)cc1	-	-	-	-	-	.
O=c1c2cc(N3CCOCC3)ccc2[nH]c(=S)n1CCCN1CCN(c2ccccc2F)CC1	-	47	-	-	-	24
NS(=O)(=O)c1ccc(NC(=O)c2cc(-c3cc(Cl)ccc3O)n[nH]2)cc1	-	-	-	-	-	.
CCCN1C(=O)/C(=C/c2ccc(N3CCCC3)c(C)c2)NC1=S	-	-	-	-	-	.
COc1ccc2oc(=O)c(-c3csc(Nc4ccc(O)cc4)n3)cc2c1	-	40.6	-	-	-	-
CCC(C(=O)Nc1cc(C)nn1-c1nc(C)cc(C)n1)c1ccccc1 (centres undefined)	-	43.9	-	-	-	-
Cc1cc(C)n2nc(C(=O)OCC(=O)NCc3ccccc3)nc2n1	-	-	-	-	.	.
O=C(Nc1ccc2oc(-c3ccncc3)nc2c1)c1ccccc1	-	44.5	-	-	-	-
O=C(Nc1ccc(C(F)(F)F)cc1)c1cc(S(=O)(=O)NCC2COc3ccccc3O2)ccc1F (centres undefined)	-	42.3	-	-	-	44.5
CCCOc1cccc(C(=O)Nc2ccc3c(c2)OCCO3)c1	-	-	-	-	-	.
O=C(CN(C(=O)CCC(=O)Nc1nccs1)c1ccc(F)cc1)NCCc1ccccc1	-	-	-	-	-	.
CCNS(=O)(=O)c1ccc2nc(NC(=O)/C=C/c3cc(OC)c(OC)c(OC)c3)sc2c1	-	-	-	-	-	.
N/C(=N\OC(=O)Cc1ccc([N+](=O)[O-])cc1)c1ccc([N+](=O)[O-])cc1	-	-	-	-	-	.
Cc1ccc(C23CC4CC(CC(C(=O)NC(C)C)(C4)C2)C3)cc1	-	44	-	-	-	-
CCn1ncc(Br)c1C(=O)Nc1ccc(-c2ccno2)cc1	-	-	-	-	-	.
O=[N+]([O-])c1ccc(Sc2n[nH]c(-c3ccccc3)n2)nc1	-	45	-	-	-	-
COc1ccc(NC(NC(=O)c2ccc(OC)cc2)C(Cl)(Cl)Cl)cc1 (centres undefined)	-	41.7	-	-	-	26.5
COc1cc(/C=C/c2cc[n+](C)cc2)ccc1OCC(=O)Nc1ccc(Cl)c(Cl)c1	-	42	-	-	-	-
COc1ccc(CSc2nnc3n(C)c(=O)c4c5c(sc4n23)CCCC5)cc1	.	.	.	.	-	.
O=C(NCC1COc2ccccc2O1)c1cc(S(=O)(=O)N2CCOCC2)ccc1F (centres undefined)	-	-	-	-	.	.
Cc1[nH]c2ccccc2c1N=Nc1cc(C(=O)O)cc(C(=O)O)c1	-	-	-	-	-	.
c1ccc(-c2nc(N3CCCCCC3)nc(-n3ccnc3)n2)cc1	-	48	-	-	-	-
CC12CC(c3ccccc3O1)N(C(=O)c1ccco1)C(=S)N2c1ccc(F)cc1 (centres undefined)	-	42	-	-	-	40
SMILES	tim10-1 inh	TIM10 inh	tim23-1 inh	NALP3 yeast inh	NALP1 inh	TIM10 conf
CC1Cc2ccccc2N1C(=O)C1CCCN(S(=O)(=O)c2cccc3nsnc23)C1 (centres undefined)	-	44	-	-	-	-
Cc1nc2c(c(=O)c3ccccc3n2C)c(=O)n1C1CCCCCC1	-	-	-	-	.	.
Oc1ccccc1/C=N/NC(=S)NCCc1ccccc1	.	.	.	.	-	.
CCc1nc(NC(=O)NS(=O)(=O)c2ccccc2C(=O)OC)nc(OC)n1	-	-	-	-	-	.
C[C@@H]1CC=C[C@@H]2[C@H]1C(=O)N(Cc1ccccc1)[C@H]2c1cccc(C#Cc2ccccc2)c1	-	-	-	.	.	.
O=C(Nc1ccccc1C(=O)N1CCN(c2cccc(Cl)c2)CC1)C1=CSCCO1	-	-	-	-	-	.
O=C1CC(c2ccco2)CC(O)=C1C=Nc1ccccc1-c1ccccc1 (centres undefined)	-	41.2	-	-	-	-
O=C(c1cccs1)N1CCc2ccccc21	-	-	-	-	-	.
COc1ccc(Cn2c(C3CCCCC3)nc3c(c(=O)c4ccccc4n3C)c2=O)cc1	-	-	-	-	-	.
CCOCCCn1c(=N)c(S(=O)(=O)c2ccc(C)cc2)cc2c(=O)n3cc(C)ccc3nc21	-	-	-	-	-	.
CCOC(=O)CN1C=C(c2ccc3ccccc3n2)C(C[N+](=O)[O-])c2ccccc21 (centres undefined)	-	57	-	-	-	62
COc1cccc(/C=N/NC(=O)c2ccc(N3CCCC3=O)cc2)c1	-	-	-	-	-	.
Nc1ccc(N=Nc2ccc(N)cc2)cc1	-	-	-	-	-	.
CCOC(=O)Cc1csc(NC(=S)NC(=O)c2ccccc2Br)n1	-	42	-	-	-	-
CCCCOC(=O)c1ccc(NC(=S)NC(=O)c2ccco2)cc1	-	-	-	-	-	.
COc1ccc(N(C(=O)c2ccco2)S(=O)(=O)c2ccc(F)cc2)cc1	-	42.5	-	-	-	-
COc1cc(/C=C/C(=O)OCC(=O)NC(=O)NC(C)C)ccc1O	-	-	-	-	-	.
S=C(NCc1ccccc1Cl)Nc1ccccc1Cl	-	43	-	-	-	38
Cc1ccc(C(=O)O/N=C/c2c(N3CCOCC3)n(C)c3ccccc23)cc1	-	42	-	-	-	32
Cc1cc(C(=O)CN2C(=O)C3CC=CCC3C2=O)c(C)n1-c1ccccc1 (centres undefined)	-	43.0	-	-	-	-
COc1ccc(C/C(N)=N/OC(=O)C(c2ccccc2)c2ccccc2)cc1OC	-	-	-	-	-	.
O=S(=O)(NC1CCCCC1Nc1ccc(Cl)cc1)c1ccccc1 (centres undefined)	-	-	-	-	-	.
Fc1cccc(Cl)c1CSc1nnc(COc2cccc3cccnc23)o1	-	-	-	-	-	.
c1ccc2cc(CSCc3nc4ccccc4[nH]3)ccc2c1	-	53	-	-	-	-
S=C(NCc1ccncc1)Nc1cccc(Cl)c1	-	-	-	-	-	.
Cc1sc2ncnc(SCC(=O)NC(=O)NCc3ccco3)c2c1C	-	50	-	-	-	-
CCC(=O)N1CCc2cc(S(=O)(=O)NC(Cc3ccccc3)C(=O)NC3CCCCC3)ccc21 (centres undefined)	.	.	.	.	-	.
CCC(C)(C)C1CCc2[nH]nc(C(=O)N/N=C(\C)c3ccco3)c2C1 (centres undefined)	-	45	-	-	-	-
COc1ccc(-c2cn3cc(C(F)(F)F)cc(Cl)c3n2)cc1	-	51.5	-	-	-	37.1
Cc1cc(C)c(NC(=O)C2CCCN2CCOC(=O)c2cccc([N+](=O)[O-])c2)c(C)c1 (centres undefined)	-	41.4	-	-	-	-
